How the values were obtained:
Test in all cases: DAPPL (digital affinity profiling via proximity ligation, sequencing); 10 mM Tris-HCl pH 7.5, 50 mM NaCl, 1 mM DTT, 4% glycerol, room temperature, 30 min; GST-TFs on glutathione beads, 16-mer random dsDNA library, 0.1% formaldehyde crosslink after washing; high values mean tight binding
HSF1 = HSF1 (Homo sapiens, UniProt Q00613 1-529); conditions: protein: recombinant; tags: N-terminal GST; chain copies: 3; dsDNA, one strand shown
Method in brief: (§1)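 Yeast served to express human transcription factors as GST fusions, which were then captured on glutathione beads and labelled with DNA barcodes. Pooled with a tag-only sample, they were incubated with 200 nmole of a 16-mer random double-stranded DNA library for 30 min at room temperature in Tris/NaCl/DTT/glycerol buffer, washed, crosslinked with 0.1% formaldehyde, ligated by proximity, amplified by PCR and sequenced. Dividing each hexamer's read frequency for a factor by its frequency for the tag-only sample gives the binding signal.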

ELK4 = biological target: T1, ELK4 (Homo sapiens, UniProt P28324-2 1-405); conditions: protein: recombinant; tags: N-terminal GST; dsDNA, one strand shown
T1 sequence: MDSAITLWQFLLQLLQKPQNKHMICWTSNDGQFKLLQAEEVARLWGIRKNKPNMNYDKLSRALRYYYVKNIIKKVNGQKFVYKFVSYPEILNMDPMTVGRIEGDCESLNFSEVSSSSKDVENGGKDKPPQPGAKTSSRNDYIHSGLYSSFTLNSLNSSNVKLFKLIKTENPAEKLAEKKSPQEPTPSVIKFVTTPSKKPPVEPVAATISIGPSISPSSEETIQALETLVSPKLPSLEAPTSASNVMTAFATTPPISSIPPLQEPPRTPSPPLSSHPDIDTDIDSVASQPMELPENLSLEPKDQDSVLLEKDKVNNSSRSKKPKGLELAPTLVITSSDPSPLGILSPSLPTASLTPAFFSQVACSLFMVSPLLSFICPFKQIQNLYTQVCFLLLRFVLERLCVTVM
Method in brief: as §1

ETV2 = biological target: T2, ETV2 (Homo sapiens, UniProt O00321 1-342); conditions: protein: recombinant; tags: N-terminal GST; dsDNA, one strand shown
T2 sequence: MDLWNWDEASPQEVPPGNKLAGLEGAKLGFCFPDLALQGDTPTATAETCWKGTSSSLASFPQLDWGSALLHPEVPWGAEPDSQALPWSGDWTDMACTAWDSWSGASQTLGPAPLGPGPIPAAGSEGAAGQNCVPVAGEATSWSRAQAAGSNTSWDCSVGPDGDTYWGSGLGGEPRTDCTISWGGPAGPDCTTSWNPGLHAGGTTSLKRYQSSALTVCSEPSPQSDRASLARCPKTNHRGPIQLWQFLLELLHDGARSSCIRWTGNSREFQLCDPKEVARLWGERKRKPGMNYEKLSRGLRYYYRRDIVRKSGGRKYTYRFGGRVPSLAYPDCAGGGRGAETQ
Method in brief: as §1

ETV7 = biological target: T3, ETV7 (Homo sapiens, UniProt Q9Y603 1-341); conditions: protein: recombinant; tags: N-terminal GST; dsDNA, one strand shown
T3 sequence: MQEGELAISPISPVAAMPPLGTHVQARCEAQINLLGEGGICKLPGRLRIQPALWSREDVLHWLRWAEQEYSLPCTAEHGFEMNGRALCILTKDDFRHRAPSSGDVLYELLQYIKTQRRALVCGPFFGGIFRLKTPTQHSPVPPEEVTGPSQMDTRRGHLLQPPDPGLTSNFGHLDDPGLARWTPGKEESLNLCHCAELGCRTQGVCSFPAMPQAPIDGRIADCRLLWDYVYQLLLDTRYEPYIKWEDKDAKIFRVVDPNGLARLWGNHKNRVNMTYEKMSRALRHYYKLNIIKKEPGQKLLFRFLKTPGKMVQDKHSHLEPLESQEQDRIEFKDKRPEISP
Method in brief: as §1

CRX = CRX (Homo sapiens, UniProt O43186 1-299); conditions: protein: recombinant; tags: N-terminal GST; dsDNA, one strand shown
Chain of CRX (O43186 whole entry): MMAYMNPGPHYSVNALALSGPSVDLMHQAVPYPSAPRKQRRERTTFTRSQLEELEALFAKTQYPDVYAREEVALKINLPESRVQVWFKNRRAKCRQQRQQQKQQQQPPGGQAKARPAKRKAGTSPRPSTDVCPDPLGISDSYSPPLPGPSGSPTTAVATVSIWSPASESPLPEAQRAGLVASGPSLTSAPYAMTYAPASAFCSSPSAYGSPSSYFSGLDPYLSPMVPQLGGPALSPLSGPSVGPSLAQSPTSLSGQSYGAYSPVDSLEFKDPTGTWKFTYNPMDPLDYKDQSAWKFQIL
Method in brief: as §1

ERG = biological target: T4, ERG (Homo sapiens, UniProt P11308 1-479); conditions: protein: recombinant; tags: N-terminal GST; dsDNA, one strand shown
T4 sequence: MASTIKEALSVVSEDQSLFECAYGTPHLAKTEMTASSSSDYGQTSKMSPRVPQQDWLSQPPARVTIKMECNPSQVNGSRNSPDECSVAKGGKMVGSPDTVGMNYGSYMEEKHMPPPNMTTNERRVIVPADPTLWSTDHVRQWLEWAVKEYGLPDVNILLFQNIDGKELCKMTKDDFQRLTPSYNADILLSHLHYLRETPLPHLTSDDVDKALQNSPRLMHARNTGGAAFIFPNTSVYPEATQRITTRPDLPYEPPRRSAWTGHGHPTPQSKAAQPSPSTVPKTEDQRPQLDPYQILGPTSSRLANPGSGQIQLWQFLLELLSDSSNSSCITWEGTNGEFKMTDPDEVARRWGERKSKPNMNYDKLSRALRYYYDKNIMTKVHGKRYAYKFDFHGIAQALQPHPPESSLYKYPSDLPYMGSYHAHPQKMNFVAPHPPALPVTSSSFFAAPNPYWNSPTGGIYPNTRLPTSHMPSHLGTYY
Method in brief: as §1

FEV = biological target: T5, FEV (Homo sapiens, UniProt Q99581 1-238); conditions: protein: recombinant; tags: N-terminal GST; dsDNA, one strand shown
T5 sequence: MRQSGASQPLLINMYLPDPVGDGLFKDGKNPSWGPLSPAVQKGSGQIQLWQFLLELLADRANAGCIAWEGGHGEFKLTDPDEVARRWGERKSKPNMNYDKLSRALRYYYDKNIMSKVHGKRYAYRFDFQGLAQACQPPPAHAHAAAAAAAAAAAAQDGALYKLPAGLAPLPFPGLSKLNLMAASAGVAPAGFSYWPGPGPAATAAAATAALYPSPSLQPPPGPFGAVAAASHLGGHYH
Method in brief: as §1

ELF3 = biological target: T6, ELF3 (Homo sapiens, UniProt P78545 1-371); conditions: protein: recombinant; tags: N-terminal GST; dsDNA, one strand shown
T6 sequence: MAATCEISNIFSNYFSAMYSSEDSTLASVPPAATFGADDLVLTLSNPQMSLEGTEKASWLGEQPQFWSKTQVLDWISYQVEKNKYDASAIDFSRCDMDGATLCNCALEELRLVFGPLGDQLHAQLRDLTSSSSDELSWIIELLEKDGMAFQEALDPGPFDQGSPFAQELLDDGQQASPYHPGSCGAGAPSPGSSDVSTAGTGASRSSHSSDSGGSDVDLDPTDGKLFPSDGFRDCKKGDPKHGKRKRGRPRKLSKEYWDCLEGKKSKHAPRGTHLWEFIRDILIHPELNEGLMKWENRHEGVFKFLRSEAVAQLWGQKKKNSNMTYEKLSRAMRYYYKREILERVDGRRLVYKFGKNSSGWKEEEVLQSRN
Method in brief: as §1

SPDEF = biological target: T7, SPDEF (Homo sapiens, UniProt O95238 1-335); conditions: protein: recombinant; tags: N-terminal GST; dsDNA, one strand shown
T7 sequence: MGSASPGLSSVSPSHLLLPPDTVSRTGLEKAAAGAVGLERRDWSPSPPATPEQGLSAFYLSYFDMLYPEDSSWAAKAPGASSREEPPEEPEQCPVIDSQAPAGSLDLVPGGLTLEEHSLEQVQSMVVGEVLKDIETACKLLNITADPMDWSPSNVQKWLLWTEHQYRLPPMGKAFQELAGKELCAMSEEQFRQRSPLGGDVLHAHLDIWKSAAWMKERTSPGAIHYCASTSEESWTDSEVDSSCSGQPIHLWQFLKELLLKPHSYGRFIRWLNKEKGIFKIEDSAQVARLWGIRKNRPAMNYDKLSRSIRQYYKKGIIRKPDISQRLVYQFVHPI
Method in brief: as §1

ELF5 = biological target: T8, ELF5 (Homo sapiens, UniProt Q9UKW6-2 1-255); conditions: protein: recombinant; tags: N-terminal GST; dsDNA, one strand shown
T8 sequence: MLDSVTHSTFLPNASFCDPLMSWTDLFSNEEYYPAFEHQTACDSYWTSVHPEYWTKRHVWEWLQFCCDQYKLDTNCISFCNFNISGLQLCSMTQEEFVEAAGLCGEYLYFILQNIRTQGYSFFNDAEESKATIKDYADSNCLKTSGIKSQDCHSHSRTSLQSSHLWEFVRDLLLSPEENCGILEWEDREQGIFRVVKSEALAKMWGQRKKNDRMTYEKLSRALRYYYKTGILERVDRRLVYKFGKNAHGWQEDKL
Method in brief: as §1

ETV3 = biological target: T9, ETV3 (Homo sapiens, UniProt P41162-2 1-143); conditions: protein: recombinant; tags: N-terminal GST; dsDNA, one strand shown
T9 sequence: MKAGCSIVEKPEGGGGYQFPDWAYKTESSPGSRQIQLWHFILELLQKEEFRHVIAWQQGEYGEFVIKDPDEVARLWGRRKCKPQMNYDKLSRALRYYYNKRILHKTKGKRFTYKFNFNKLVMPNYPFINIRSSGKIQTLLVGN
Method in brief: as §1

Chain of HSF1 (Q00613 whole entry, the tested form may be a part): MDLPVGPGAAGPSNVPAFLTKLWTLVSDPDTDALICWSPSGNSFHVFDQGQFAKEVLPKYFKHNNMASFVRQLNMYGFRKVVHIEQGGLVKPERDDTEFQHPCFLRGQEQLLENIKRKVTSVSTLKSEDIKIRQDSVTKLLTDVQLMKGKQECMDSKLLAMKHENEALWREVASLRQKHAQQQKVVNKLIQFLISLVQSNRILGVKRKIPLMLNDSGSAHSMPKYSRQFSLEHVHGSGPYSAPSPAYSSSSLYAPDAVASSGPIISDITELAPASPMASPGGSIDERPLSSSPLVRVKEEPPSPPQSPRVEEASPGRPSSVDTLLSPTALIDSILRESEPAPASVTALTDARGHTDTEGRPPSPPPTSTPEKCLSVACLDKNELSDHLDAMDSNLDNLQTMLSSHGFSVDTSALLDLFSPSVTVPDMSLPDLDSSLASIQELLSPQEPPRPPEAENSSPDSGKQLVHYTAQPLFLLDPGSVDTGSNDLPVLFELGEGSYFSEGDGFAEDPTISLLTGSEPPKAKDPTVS

Sequence: CGAAGT
- binding signal (HSF1): 1.08 fold enrichment (6-mer frequency, TF over GST control)
- binding signal (ELK4): 1 fold enrichment (6-mer frequency, TF over GST control)
- binding signal (ETV2): 1.03 fold enrichment (6-mer frequency, TF over GST control)
- binding signal (ETV7): 1.06 fold enrichment (6-mer frequency, TF over GST control)

Sequence: CGAGAT
- binding signal (HSF1): 1.52 fold enrichment (6-mer frequency, TF over GST control)
- binding signal (ETV2): 1.07 fold enrichment (6-mer frequency, TF over GST control)
- binding signal (CRX): 1.27 fold enrichment (6-mer frequency, TF over GST control)

Sequence: GATTAG
- binding signal (HSF1): 2.22 fold enrichment (6-mer frequency, TF over GST control)
- binding signal (CRX): 3.62 fold enrichment (6-mer frequency, TF over GST control)

Sequence: TCGAGA
- binding signal (HSF1): 2.36 fold enrichment (6-mer frequency, TF over GST control)
- binding signal (CRX): 1.01 fold enrichment (6-mer frequency, TF over GST control)

Sequence: CGGATT
- binding signal (ERG): 1 fold enrichment (6-mer frequency, TF over GST control)
- binding signal (FEV): 1.44 fold enrichment (6-mer frequency, TF over GST control)
- binding signal (HSF1): 1.56 fold enrichment (6-mer frequency, TF over GST control)
- binding signal (ELF3): 1.01 fold enrichment (6-mer frequency, TF over GST control)
- binding signal (CRX): 2.48 fold enrichment (6-mer frequency, TF over GST control)
- binding signal (SPDEF): 1.42 fold enrichment (6-mer frequency, TF over GST control)
- binding signal (ELF5): 1.01 fold enrichment (6-mer frequency, TF over GST control)
- binding signal (ETV3): 1.04 fold enrichment (6-mer frequency, TF over GST control)

Reference: article PMC7862700, “An all-to-all approach to the identification of sequence-specific readers for epigenetic DNA modifications on cytosine”
